Source: PubChem BioAssay (NCI)
About 79,000 compounds went through this panel and 15% of them were active in at least one assay; those are over-represented in the sample as a whole. Values without a mark were called inactive. Activity calls are given as the source filed them. Cut-off read from the data, not from the text of the source: active = growth inhibition above about 70%; inactive = the rest.

Assay: NCI Yeast Anticancer Drug Screen. Data for the mec2-1 strain (AID 157)
Details: S. cerevisiae mec2-1 strain, at 50.0 µM (retest, dose inferred, filed as 5.0), hits give high values
Summary of the method: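 Vehicle-treated cultures served as reference for growth inhibition of compound-exposed mec2-1 yeast.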
For `NC(=O)NC(=O)N/N=C/c1ccc([N+](=O)[O-])o1`, the growth inhibition was 20%. For `O=[N+]([O-])/C=C\c1csc2ccccc12`, the growth inhibition was 98% (active). Molecule `O=[N+]([O-])c1ccc2c(c1)CCc1ccccc1-2` has a growth inhibition of 37%. In the case of `CC1=C(C)CC2C(=O)C(C(O)CC(C)C)=CC(=O)C2C1` (stereo not drawn), the growth inhibition is reported as 91% (active). For `CCC(=O)OC1CCC(C2CCCCC2)CC1` (stereo not drawn), the growth inhibition was 2%. Work on `Cc1cc(C2C(O)C(c3cc(C)on3)C2(C)O)no1` (stereo not drawn) yielded a growth inhibition of 13%. With `CC(C)C(Sc1nc(-c2ccccc2)c(-c2ccccc2)[nH]1)C(=O)NN` (stereo not drawn) the growth inhibition was 96% (active). Work on `C/C(=N\NC(=O)N/N=C(\C)c1ccccn1)c1ccccn1` yielded a growth inhibition of -16%. In the case of `COC(=O)CCCCCCCCCCC(=O)O`, the growth inhibition is reported as -2%. With `CCCCCCCCCCCCNC(=O)C[n+]1cccc(C(N)=O)c1` the growth inhibition was 90% (active). For `Nc1ccccc1N=Cc1ccccc1O`, the growth inhibition was 76% (active). With `N#Cc1c(-c2ccc(Cl)cc2)c2c(n(C3OC(CO)C(O)C(O)C3O)c1=S)CCCC2` (stereo not drawn) the growth inhibition was 77% (active). In the case of `CC(C)(C)CC(C)(C)N[P+](NC(C)(C)CC(C)(C)C)(NC(C)(C)CC(C)(C)C)NC(C)(C)CC(C)(C)C`, the growth inhibition is reported as 99% (active). For `CC(=O)OC1C(OC(C)=O)C2C(C)CC3OC(=O)C(C)C3CC2(C)C1OC(C)=O` (stereo not drawn), the growth inhibition was 82% (active). With `NNC(=O)c1ccc(N)cc1O` the growth inhibition was -1%. For `Nc1ccc2c(c1)C(=O)c1ccccc1-2`, the growth inhibition was 15%. `Cc1cn(C(C#N)=C(C#N)C#N)c2ccccc12` showed a growth inhibition of 11%. `FC(F)(F)COP1(OCC(F)(F)F)=NP(OCC(F)(F)F)(OCC(F)(F)F)=NP(c2ccccc2)(c2ccccc2)=N1` gave a growth inhibition of -1%.
